# Laboratory results reported in PMC7862700, “An all-to-all approach to the identification of sequence-specific readers for epigenetic DNA modifications on cytosine”.
# Tests used:
# Test in all cases: DAPPL (digital affinity profiling via proximity ligation, sequencing); 10 mM Tris-HCl pH 7.5, 50 mM NaCl, 1 mM DTT, 4% glycerol, room temperature, 30 min; GST-TFs on glutathione beads, 16-mer random dsDNA library, 0.1% formaldehyde crosslink after washing; high values mean tight binding
# FEV = biological target: T1, FEV (Homo sapiens, UniProt Q99581 1-238); settings: protein: recombinant; tags: N-terminal GST; dsDNA, one strand shown
# T1 sequence: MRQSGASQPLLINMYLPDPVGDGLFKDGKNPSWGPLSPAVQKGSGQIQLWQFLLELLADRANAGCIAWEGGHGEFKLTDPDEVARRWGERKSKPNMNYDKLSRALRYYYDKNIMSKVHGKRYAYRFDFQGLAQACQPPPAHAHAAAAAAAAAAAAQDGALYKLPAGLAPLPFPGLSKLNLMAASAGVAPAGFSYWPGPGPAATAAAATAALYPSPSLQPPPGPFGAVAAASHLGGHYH
# Outline: (§1)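 Each value of binding signal is a hexamer's read frequency for a factor divided by the same hexamer's frequency in the tag-only sample. Barcoded, bead-captured GST fusions of human transcription factors made in yeast were pooled with that sample and incubated with 200 nmole of a random double-stranded 16-mer DNA library in Tris/NaCl/DTT/glycerol buffer at room temperature for 30 min. Washing, 0.1% formaldehyde crosslinking, proximity ligation, PCR and Illumina NextSeq500 sequencing followed.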
# ETV5 = ETV5 (Homo sapiens, UniProt P41161 1-510); settings: protein: recombinant; tags: N-terminal GST; dsDNA, one strand shown
# Chain of ETV5 (P41161 whole entry): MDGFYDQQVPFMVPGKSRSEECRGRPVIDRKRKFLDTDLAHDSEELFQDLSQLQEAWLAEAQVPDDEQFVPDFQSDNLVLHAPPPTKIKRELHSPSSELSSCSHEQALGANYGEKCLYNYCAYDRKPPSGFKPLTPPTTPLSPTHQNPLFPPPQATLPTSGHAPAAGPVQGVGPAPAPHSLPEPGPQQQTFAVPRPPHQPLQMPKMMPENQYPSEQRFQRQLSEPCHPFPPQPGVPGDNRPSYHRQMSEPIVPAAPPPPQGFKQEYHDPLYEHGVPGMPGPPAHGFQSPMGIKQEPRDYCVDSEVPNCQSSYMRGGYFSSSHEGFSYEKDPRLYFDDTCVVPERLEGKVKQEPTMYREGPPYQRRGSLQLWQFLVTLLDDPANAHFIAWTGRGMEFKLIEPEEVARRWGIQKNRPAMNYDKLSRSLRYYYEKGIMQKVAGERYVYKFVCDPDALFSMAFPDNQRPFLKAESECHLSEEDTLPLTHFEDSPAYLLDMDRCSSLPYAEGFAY
# Outline: as §1
# HSF1 = HSF1 (Homo sapiens, UniProt Q00613 1-529); settings: protein: recombinant; tags: N-terminal GST; chain copies: 3; dsDNA, one strand shown
# Chain of HSF1 (Q00613 whole entry): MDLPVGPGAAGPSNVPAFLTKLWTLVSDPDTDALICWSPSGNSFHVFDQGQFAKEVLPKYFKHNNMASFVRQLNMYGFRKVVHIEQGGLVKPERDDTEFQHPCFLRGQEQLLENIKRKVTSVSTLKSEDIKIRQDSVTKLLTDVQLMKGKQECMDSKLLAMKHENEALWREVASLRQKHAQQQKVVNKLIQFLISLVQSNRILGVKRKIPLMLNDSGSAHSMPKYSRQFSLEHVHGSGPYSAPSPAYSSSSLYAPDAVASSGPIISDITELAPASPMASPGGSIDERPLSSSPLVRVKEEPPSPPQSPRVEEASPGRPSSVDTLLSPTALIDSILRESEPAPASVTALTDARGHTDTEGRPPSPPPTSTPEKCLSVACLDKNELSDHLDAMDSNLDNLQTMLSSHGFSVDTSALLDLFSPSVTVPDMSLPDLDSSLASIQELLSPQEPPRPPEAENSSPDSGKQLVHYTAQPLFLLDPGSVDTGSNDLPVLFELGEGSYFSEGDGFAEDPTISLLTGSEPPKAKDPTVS
# Outline: as §1
# SPIC = biological target: T2, SPIC (Homo sapiens, UniProt Q8N5J4 1-248); settings: protein: recombinant; tags: N-terminal GST; dsDNA, one strand shown
# T2 sequence: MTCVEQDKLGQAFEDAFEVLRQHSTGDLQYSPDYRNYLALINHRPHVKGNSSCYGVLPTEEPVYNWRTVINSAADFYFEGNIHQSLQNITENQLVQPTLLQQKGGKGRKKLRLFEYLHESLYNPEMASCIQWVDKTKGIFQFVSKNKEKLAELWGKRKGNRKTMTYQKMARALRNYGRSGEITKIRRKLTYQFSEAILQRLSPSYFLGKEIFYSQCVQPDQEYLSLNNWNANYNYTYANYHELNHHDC
# Outline: as §1
# ELF4 = ELF4 (Homo sapiens, UniProt Q99607 1-663); settings: protein: recombinant; tags: N-terminal GST; dsDNA, one strand shown
# Chain of ELF4 (Q99607 whole entry): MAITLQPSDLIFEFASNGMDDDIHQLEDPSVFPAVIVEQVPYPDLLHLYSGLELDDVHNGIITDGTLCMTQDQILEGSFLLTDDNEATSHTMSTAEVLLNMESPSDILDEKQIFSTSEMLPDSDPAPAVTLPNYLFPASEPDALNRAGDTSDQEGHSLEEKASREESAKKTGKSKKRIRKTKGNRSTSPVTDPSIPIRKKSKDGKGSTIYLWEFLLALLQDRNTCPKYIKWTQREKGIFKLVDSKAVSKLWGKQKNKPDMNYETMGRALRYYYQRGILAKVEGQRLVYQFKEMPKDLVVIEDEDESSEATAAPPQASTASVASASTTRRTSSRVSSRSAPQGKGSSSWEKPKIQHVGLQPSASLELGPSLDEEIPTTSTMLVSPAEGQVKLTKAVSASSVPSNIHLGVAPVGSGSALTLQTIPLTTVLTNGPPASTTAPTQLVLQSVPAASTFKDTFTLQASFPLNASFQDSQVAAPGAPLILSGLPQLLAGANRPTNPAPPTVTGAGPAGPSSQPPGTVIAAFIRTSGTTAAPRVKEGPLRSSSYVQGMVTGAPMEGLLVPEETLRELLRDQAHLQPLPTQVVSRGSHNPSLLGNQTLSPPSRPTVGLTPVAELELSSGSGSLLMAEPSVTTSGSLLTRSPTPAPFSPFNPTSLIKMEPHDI
# Outline: as §1
# ELK4 = biological target: T3, ELK4 (Homo sapiens, UniProt P28324-2 1-405); settings: protein: recombinant; tags: N-terminal GST; dsDNA, one strand shown
# T3 sequence: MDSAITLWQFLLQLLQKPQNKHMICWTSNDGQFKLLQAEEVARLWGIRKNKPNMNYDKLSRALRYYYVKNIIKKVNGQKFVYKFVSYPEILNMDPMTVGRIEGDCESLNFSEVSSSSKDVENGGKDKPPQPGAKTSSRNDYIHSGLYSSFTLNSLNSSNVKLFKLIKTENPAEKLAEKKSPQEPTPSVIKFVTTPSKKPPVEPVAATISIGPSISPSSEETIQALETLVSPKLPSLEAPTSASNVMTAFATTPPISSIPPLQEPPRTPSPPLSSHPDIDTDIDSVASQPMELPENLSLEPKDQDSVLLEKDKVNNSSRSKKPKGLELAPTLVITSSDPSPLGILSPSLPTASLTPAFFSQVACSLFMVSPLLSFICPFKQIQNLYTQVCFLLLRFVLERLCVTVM
# Outline: as §1
# ETV2 = biological target: T4, ETV2 (Homo sapiens, UniProt O00321 1-342); settings: protein: recombinant; tags: N-terminal GST; dsDNA, one strand shown
# T4 sequence: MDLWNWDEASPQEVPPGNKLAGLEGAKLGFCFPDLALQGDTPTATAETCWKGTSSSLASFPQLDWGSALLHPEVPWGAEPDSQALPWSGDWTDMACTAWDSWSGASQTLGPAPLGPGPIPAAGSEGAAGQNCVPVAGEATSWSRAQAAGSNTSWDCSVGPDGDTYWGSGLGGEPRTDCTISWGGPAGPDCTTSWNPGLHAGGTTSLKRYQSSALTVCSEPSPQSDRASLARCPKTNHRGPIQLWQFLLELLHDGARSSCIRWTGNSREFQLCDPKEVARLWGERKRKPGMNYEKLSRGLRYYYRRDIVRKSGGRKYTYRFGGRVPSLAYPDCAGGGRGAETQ
# Outline: as §1
# ELF3 = biological target: T5, ELF3 (Homo sapiens, UniProt P78545 1-371); settings: protein: recombinant; tags: N-terminal GST; dsDNA, one strand shown
# T5 sequence: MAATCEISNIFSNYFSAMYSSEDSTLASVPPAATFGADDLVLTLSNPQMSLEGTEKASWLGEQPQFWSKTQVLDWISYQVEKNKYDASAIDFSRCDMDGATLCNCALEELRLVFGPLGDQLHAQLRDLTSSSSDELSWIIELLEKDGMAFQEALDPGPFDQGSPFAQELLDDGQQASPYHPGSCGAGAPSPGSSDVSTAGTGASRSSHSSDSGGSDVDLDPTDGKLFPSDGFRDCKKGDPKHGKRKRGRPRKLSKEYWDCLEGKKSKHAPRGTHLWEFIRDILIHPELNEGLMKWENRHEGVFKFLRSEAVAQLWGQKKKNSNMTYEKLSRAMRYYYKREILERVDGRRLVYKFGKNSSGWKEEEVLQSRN
# Outline: as §1
# CRX = CRX (Homo sapiens, UniProt O43186 1-299); settings: protein: recombinant; tags: N-terminal GST; dsDNA, one strand shown
# Chain of CRX (O43186 whole entry): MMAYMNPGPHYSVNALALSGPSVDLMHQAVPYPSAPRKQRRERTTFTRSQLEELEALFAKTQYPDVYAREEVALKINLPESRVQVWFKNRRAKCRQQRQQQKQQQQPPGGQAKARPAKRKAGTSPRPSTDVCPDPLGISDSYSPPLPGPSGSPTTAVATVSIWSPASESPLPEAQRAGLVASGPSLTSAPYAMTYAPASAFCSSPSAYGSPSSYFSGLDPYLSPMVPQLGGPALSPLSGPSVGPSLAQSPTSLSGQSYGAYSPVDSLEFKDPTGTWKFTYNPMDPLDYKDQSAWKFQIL
# Outline: as §1
# ETV1 = ETV1 (Homo sapiens, UniProt P50549 1-477); settings: protein: recombinant; tags: N-terminal GST; dsDNA, one strand shown
# Chain of ETV1 (P50549 whole entry): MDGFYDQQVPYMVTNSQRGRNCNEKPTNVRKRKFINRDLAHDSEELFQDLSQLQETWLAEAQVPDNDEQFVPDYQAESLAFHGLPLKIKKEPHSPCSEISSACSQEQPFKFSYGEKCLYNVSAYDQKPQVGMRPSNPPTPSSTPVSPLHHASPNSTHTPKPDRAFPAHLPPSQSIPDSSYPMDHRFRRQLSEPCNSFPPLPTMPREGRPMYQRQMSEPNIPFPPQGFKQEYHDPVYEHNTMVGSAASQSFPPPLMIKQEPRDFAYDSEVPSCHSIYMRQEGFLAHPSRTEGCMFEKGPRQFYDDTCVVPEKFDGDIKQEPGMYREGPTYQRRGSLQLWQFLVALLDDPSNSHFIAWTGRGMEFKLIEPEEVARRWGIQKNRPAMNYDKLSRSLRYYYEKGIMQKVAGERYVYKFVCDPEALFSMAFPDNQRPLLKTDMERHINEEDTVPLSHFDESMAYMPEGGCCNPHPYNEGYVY
# Outline: as §1
# ERF = biological target: T6, ERF (Homo sapiens, UniProt P50548 1-548); settings: protein: recombinant; tags: N-terminal GST; dsDNA, one strand shown
# T6 sequence: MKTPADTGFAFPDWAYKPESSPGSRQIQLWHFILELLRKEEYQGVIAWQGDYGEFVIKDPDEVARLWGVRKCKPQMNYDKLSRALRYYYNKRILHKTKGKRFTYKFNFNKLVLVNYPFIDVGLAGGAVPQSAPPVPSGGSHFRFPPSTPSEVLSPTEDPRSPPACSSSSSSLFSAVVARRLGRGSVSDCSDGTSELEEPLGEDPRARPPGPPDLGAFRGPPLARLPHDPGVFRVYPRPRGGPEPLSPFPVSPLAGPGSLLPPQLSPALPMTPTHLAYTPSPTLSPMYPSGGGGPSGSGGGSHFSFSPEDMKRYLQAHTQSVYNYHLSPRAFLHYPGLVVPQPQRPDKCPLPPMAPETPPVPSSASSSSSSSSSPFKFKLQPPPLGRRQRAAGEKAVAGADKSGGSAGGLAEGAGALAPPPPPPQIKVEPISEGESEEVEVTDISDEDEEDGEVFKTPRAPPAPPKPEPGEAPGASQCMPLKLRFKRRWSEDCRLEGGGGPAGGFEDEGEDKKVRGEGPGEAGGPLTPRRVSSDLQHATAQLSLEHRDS
# Outline: as §1
# ETV3L = biological target: T7, ETV3L (Homo sapiens, UniProt Q6ZN32 1-361); settings: protein: recombinant; tags: N-terminal GST; dsDNA, one strand shown
# T7 sequence: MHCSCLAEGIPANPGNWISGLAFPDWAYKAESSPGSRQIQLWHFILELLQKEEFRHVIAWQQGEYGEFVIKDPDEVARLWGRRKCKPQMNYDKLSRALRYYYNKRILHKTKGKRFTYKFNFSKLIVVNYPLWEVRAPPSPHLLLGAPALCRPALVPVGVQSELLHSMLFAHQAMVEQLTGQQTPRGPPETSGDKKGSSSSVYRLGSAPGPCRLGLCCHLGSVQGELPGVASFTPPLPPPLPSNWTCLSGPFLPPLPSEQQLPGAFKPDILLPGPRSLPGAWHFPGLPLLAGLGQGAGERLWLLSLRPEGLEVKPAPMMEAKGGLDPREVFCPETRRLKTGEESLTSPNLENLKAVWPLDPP
# Outline: as §1
# ETS2 = biological target: T8, ETS2 (Homo sapiens, UniProt P15036 1-469); settings: protein: recombinant; tags: N-terminal GST; dsDNA, one strand shown
# T8 sequence: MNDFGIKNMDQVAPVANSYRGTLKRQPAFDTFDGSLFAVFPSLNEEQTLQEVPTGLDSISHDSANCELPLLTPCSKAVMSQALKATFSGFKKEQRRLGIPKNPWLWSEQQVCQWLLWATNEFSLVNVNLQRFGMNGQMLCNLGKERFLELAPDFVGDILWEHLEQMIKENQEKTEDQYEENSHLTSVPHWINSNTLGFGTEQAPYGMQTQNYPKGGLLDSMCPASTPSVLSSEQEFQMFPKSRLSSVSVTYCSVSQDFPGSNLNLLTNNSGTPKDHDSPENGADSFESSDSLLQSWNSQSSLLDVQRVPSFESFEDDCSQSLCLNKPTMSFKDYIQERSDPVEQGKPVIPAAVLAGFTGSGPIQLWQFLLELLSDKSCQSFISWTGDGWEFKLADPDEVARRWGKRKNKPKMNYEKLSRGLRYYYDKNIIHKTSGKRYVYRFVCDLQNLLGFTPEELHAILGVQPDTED
# Outline: as §1
# SPDEF = biological target: T9, SPDEF (Homo sapiens, UniProt O95238 1-335); settings: protein: recombinant; tags: N-terminal GST; dsDNA, one strand shown
# T9 sequence: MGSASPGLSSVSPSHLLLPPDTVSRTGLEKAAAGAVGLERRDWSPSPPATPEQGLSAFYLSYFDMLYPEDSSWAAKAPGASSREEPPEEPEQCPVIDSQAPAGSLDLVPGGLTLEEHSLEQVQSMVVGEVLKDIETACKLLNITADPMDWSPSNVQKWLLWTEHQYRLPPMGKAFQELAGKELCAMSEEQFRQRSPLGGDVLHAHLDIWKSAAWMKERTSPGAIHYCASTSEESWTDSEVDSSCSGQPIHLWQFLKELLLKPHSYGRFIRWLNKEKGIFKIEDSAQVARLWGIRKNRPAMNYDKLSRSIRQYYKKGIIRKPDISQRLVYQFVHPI
# Outline: as §1
# ETV7 = biological target: T10, ETV7 (Homo sapiens, UniProt Q9Y603 1-341); settings: protein: recombinant; tags: N-terminal GST; dsDNA, one strand shown
# T10 sequence: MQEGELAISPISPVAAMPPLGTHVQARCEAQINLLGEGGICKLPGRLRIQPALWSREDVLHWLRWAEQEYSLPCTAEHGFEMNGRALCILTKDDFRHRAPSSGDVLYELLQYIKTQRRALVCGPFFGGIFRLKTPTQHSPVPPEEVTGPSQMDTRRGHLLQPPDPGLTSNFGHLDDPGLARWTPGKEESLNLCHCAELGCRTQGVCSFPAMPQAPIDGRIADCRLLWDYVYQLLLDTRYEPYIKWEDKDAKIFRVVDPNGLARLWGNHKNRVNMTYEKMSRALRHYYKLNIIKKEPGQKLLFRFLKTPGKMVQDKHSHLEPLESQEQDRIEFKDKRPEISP
# Outline: as §1
# ELF5 = biological target: T11, ELF5 (Homo sapiens, UniProt Q9UKW6-2 1-255); settings: protein: recombinant; tags: N-terminal GST; dsDNA, one strand shown
# T11 sequence: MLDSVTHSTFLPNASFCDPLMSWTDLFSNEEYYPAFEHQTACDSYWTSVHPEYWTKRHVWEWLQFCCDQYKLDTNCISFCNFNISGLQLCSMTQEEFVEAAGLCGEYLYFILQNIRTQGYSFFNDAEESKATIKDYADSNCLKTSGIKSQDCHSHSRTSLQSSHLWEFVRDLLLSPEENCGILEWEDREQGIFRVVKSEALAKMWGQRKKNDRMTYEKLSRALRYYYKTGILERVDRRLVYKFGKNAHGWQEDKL
# Outline: as §1
# ETV3 = biological target: T12, ETV3 (Homo sapiens, UniProt P41162-2 1-143); settings: protein: recombinant; tags: N-terminal GST; dsDNA, one strand shown
# T12 sequence: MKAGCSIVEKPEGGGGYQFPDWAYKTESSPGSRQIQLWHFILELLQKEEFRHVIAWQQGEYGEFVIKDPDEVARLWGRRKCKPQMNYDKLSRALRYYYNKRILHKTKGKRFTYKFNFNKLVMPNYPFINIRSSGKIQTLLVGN
# Outline: as §1
# ETV6 = ETV6 (Homo sapiens, UniProt P41212 1-452); settings: protein: recombinant; tags: N-terminal GST; dsDNA, one strand shown
# Chain of ETV6 (P41212 whole entry): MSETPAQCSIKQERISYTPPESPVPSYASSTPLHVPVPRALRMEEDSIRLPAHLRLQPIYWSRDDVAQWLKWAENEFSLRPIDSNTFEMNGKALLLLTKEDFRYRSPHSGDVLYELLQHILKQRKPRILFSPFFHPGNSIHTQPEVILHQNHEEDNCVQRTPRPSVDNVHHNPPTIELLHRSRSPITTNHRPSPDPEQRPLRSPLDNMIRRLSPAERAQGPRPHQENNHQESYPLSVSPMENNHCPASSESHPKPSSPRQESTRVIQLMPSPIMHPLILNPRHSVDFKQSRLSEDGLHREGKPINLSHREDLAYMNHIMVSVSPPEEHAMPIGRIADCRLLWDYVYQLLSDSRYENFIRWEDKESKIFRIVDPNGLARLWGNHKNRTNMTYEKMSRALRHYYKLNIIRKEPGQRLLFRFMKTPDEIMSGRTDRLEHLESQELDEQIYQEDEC
# Outline: as §1
sequence,measurement,setting,value
CTTTCC,binding signal,FEV,"2.15 fold enrichment (6-mer frequency, TF over GST control)"
same,binding signal,ETV5,"2.04 fold enrichment (6-mer frequency, TF over GST control)"
same,binding signal,HSF1,"2.13 fold enrichment (6-mer frequency, TF over GST control)"
same,binding signal,SPIC,"1.82 fold enrichment (6-mer frequency, TF over GST control)"
same,binding signal,ELF4,"1.9 fold enrichment (6-mer frequency, TF over GST control)"
same,binding signal,ELK4,"1.94 fold enrichment (6-mer frequency, TF over GST control)"
same,binding signal,ETV2,"2.11 fold enrichment (6-mer frequency, TF over GST control)"
same,binding signal,ELF3,"1.63 fold enrichment (6-mer frequency, TF over GST control)"
same,binding signal,CRX,"1.54 fold enrichment (6-mer frequency, TF over GST control)"
same,binding signal,ETV1,"1.91 fold enrichment (6-mer frequency, TF over GST control)"
same,binding signal,ERF,"1.82 fold enrichment (6-mer frequency, TF over GST control)"
same,binding signal,ETV3L,"1.76 fold enrichment (6-mer frequency, TF over GST control)"
same,binding signal,ETS2,"2.1 fold enrichment (6-mer frequency, TF over GST control)"
same,binding signal,SPDEF,"1.96 fold enrichment (6-mer frequency, TF over GST control)"
same,binding signal,ETV7,"1.64 fold enrichment (6-mer frequency, TF over GST control)"
same,binding signal,ELF5,"2.39 fold enrichment (6-mer frequency, TF over GST control)"
same,binding signal,ETV3,"2.12 fold enrichment (6-mer frequency, TF over GST control)"
same,binding signal,ETV6,"2.07 fold enrichment (6-mer frequency, TF over GST control)"
